Key:
Assay type in all cases: functional
[1] = molecular target: Solute carrier family 2, facilitated glucose transporter member 1 (Homo sapiens) (UniProt P11166); assay: ST_JUDE_LEISH: Cytotoxicity at 2uM final concentration against transgenic Leishmania Mexicana promastigotes LmGLUT1 that are glucose transport deficient and complemented with the human glucose transporter GLUT1. Activity is measured by DNA content using SYBR green in vitro
[2] = molecular target: Hexose transporter 1 (Plasmodium falciparum) (UniProt O97467); assay: ST_JUDE_LEISH: Cytotoxicity at 2uM final concentration against transgenic Leishmania Mexicana promastigotes LmPfHT that are glucose transport deficient and complemented with the Plasmodium falciparum hexose transporter. Activity is measured by DNA content using SYBR green in vitro
[3] = molecular target: Glucose transporter (Leishmania mexicana) (UniProt O61059); assay: ST_JUDE_LEISH: Cytotoxicity at 2uM final concentration against transgenic Leishmania Mexicana promastigotes LmGT2 that are glucose transport deficient and complemented with the L. Mexicana glucose transporter 2. Activity is measured by DNA content using SYBR green in vitro

Chain of Solute carrier family 2, facilitated glucose transporter member 1 (Homo sapiens) (P11166 whole entry): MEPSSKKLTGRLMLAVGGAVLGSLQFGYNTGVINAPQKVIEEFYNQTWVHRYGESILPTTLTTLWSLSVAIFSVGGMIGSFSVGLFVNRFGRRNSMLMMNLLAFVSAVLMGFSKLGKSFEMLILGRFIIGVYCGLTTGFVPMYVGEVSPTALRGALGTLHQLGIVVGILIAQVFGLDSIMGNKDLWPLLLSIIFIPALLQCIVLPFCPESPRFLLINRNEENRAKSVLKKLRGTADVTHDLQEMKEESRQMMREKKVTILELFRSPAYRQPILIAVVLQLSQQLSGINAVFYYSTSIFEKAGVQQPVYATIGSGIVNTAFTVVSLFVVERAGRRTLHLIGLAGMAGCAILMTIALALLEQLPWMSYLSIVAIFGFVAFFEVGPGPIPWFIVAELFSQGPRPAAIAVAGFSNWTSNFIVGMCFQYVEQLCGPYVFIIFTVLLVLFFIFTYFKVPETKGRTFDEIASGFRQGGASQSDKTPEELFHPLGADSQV

| Compound | inhibition [1] [%] | inhibition [2] [%] | inhibition [3] [%] |
| --- | --- | --- | --- |
| N#Cc1cccc(NC(=O)Nc2cccc(OC3CCN(Cc4ccccc4)CC3)c2)c1 | 0.82 | 0.59 | -0.29 |
| CN(C)Cc1ccc(-c2cc3c(-c4ccc(CN(C)C)cc4)ccnc3[nH]2)cc1 | 5.17 | 12.8 | 2.4 |
| Cc1cc(NC(=O)c2cccs2)ccc1OC1CCN(Cc2ccccc2)C1 (configuration not stated) | 0.25 | -0.44 | 1.56 |
| CN1CCCC(CN2CCN(Cc3ccc(-c4ccc(-c5nc6ccccc6[nH]5)s4)cc3)CC2)C1 (configuration not stated) | 22.9 | 34.8 | 9.58 |
| O=C(NC(=O)c1ccccc1)NC1CCN(c2ccnc3cc(Cl)ccc23)C1 (configuration not stated) | -0.37 | 1.75 | 0.92 |
| O=C1CCCC1Sc1nc2ccccc2c(=O)n1-c1ccc(Cl)c(Cl)c1 (configuration not stated) | 2.33 | 1.97 | -1.42 |
| COc1cccc2cc(C(=O)N[C@@H](CC(C)C)C(=O)N[C@H](C=NNC(=O)OC(C)(C)C)CC(C)C)oc12 | 2.6 | 1.47 | 0.48 |
| CCCCCCCc1c(C)[nH]c2ccc(F)cc2c1=O | -0.05 | 0.32 | -0.32 |
| Cc1cccc2nc(-c3ccc(-c4ccc(CNCCCN5CCCC5=O)cc4)s3)[nH]c12 | 2.02 | 3.54 | 3.25 |
| O=C(Cc1c[nH]cn1)Nc1ccc(-c2cccc(-c3nc4cc(C(F)(F)F)ccc4[nH]3)c2)cc1 | -0.04 | 0.42 | 1.12 |
| CCNc1cc(C(=O)N[C@@H](Cc2ccccc2)[C@H](O)CNC2CCC(C)(C)CC2)cc(N2CCCCS2(=O)=O)c1 | 3.16 | 1.73 | 1.22 |
| CN(CCc1ccccc1)c1ncc(-c2ccccc2CNCc2ccccc2O)cn1 | 0.08 | -1.17 | 2.23 |
| COc1cccc(CN2CCCN(Cc3cccc(NC(=O)c4ccc(-c5ccccc5)cc4)c3)CC2)c1 | 0.95 | 0.27 | -6.64 |
| O=C(/C=C/c1ccc(Cl)c(Cl)c1)NCCCCCN1CCC(NC(=O)Nc2ccc(Cl)c(Cl)c2)CC1 | 1.02 | -0.03 | 0.09 |
| COc1ccc(CNC2CCN(C)CC2)cc1-c1ccc(S(=O)(=O)NCCN2CCCC2)s1 | -3.47 | -0.23 | -2.9 |
| Cc1nc(N)nc(N)c1-c1ccc(Cl)cc1 | 3.05 | 2.21 | 2.37 |
| O=C(Cc1ccc(NC(=O)c2ccc(O)c(-c3ccc(Cl)c(Cl)c3)c2)cc1)NCCN1CCCCC1 | -0.79 | -0.35 | 0.58 |
| CCOc1ccc(-c2nonc2NC(=O)c2ccc(OC(C)C)cc2)cc1OCC | 2.72 | 1.95 | 3.68 |
| c1ccc(Oc2ccc(Nc3ccnc(Nc4ccc(OCCN5CCCCC5)cc4)n3)cc2)cc1 | 8.95 | 12.8 | 18.4 |
| COc1cc(C=CC(=O)N2CCC3(CC2)CC(=O)c2ccccc2O3)cc(OC)c1OC | 1.6 | 2.09 | -0.58 |
| COc1ccc(-c2onc(C(F)(F)F)c2-c2ccc(Br)cc2)c(O)c1 | 2.09 | 2.27 | 1.56 |
| O=C(Nc1ccc(Cl)cc1)Nc1ccc(-c2csc(-c3nc4ccccc4[nH]3)c2)cc1 | 0.59 | 1.1 | 0.83 |

| Compound | inhibition [1] [%] | inhibition [2] [%] | inhibition [3] [%] |
| --- | --- | --- | --- |
| c1cc(-c2ccc(CN3CCCC3)cc2)cc(-c2nc3ccccc3[nH]2)c1 | 0.44 | 1.4 | 0.98 |
| Cc1cnc(Nc2cccnc2)nc1Nc1ccccc1C(=O)NC(C)C | 1.01 | 1.12 | 2.25 |
| CC(=O)N1N=C(c2ccc(F)cc2)Sc2c1nc(C1CCCCC1)n2C(C)=O | 8.37 | 6.09 | 7.07 |
| COc1ccc(Nc2nc(NCc3ccc(-n4ccnc4)cc3)cc(-c3ccc(OC)cc3)n2)cc1 | 3.31 | 2.46 | 3.46 |
| COC(=O)c1cccc(CNCc2cccc(-c3cccc(-c4nc5ccccc5[nH]4)c3)c2)c1 | 1.94 | 3.05 | 2.93 |
| O=C(Nc1cccc(-c2ccc(-c3nc4ccccc4[nH]3)cc2)c1)Nc1ccc(F)c(F)c1F | -2.14 | 1.23 | 2.03 |
| COc1ccc(CN(C)CCCOc2ccc(NC(=O)c3cccc4c(=O)c5cccc(F)c5[nH]c34)cc2)cc1OC | 4.27 | 3.24 | 3.1 |
| CC(C)CC(C)NC(=O)C1Cc2c([nH]c3cc(Cl)ccc23)C2(CCN(CCc3ccccc3)CC2)N1 (configuration not stated) | 6.97 | 7.27 | 4.34 |
| O=C(c1cnn(-c2ccccc2)c1C(F)(F)F)N1CCN(c2ccnc3cc(Cl)ccc23)CC1 | 1.81 | 1.39 | 2.15 |
| C#Cc1cccc(NC(=O)[C@H](CC2CCCCC2)Nc2ccc(C#N)c3ccccc23)c1 | 2.22 | 2.53 | 1.87 |
| O=C(Cn1c(CCc2cccc(F)c2F)nc(=O)c2ccccc21)N(CCCN1CCCCC1)Cc1ccc(-c2ccc(C(F)(F)F)cc2)cc1 | 2.28 | 3.25 | 1.99 |
| O=C(Nc1ccsc1)Nc1cccc(-c2ccc(-c3nc4cc(C(F)(F)F)ccc4[nH]3)cc2)c1 | 6.66 | 6.27 | 7.95 |
| O=C(Nc1cccc(-c2ccc(-c3nc4cc(F)ccc4[nH]3)cc2)c1)c1ccoc1 | 1.01 | 1.14 | -0.42 |
| CS(=O)(=O)c1cccc(-c2cnc3[nH]cc(-c4ccc(C(=O)O)cc4)c3c2)c1 | 1.01 | -0.81 | 1.75 |
| Cc1nc(C)c(-c2ccc(-c3ccc(F)cc3)cc2)c(O)c1Br | 0.18 | -0.09 | -1.77 |
| COc1cc(-c2nc(-c3ccncc3)c(-c3ccc4c(c3)CCC4=NO)[nH]2)ccc1OCCN1CCCCC1 | -5.14 | 1.57 | 2.76 |
| O=C(c1cc(-c2cccs2)n[nH]1)N1CCN(S(=O)(=O)c2ccc(Cl)cc2)CC1 | 2.31 | 2.77 | 1.76 |
| CCNCCCC(C)Nc1ccnc2cc(Cl)ccc12 (configuration not stated) | -2.28 | -2.68 | -2.34 |
| Cc1cc(F)ccc1Nc1nc(N(C)c2ccccc2)c2cccc(O)c2n1 | 12.3 | 9.06 | 1.82 |
| O=C(NC1CCCCC1)N(Cc1cccc(-c2cccc(CNC3CCCC3)c2)c1)C1CCN(Cc2ccccc2)CC1 | 8.95 | 6.23 | 7.71 |
| COc1cccc(C(=O)NC(C=Cc2ccccc2)c2cc(Cl)c3cccnc3c2O)c1 (configuration not stated) | 2.89 | 2.04 | 2 |
| O=C(/C=C/c1c(Cl)cccc1Cl)NC1CCC(CN2CCC(Cc3cc4ccccc4[nH]3)CC2)CC1 (configuration not stated) | 4.15 | 10.2 | 2.31 |

— ChEMBL document CHEMBL3433997, “St. Jude Leishmania screening dataset” (2016)
